MOR-DOR inv ag-1 = inverse agonist of human OPRM1-OPRD1 heterodimerization. P35372+P41143. cell-based MOR-DOR heterodimer luminescence, inverse agonism. inhibition, % at 9.3 µM. hit rate 0.21% among 340,000; in the data active = inhibition above about 22%, passing the limit was not always enough;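 note: 0% = cells with DMSO and 100% = wells without cells with DMSO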
HTR5A ag ctr = counter-screen for OPRM1-OPRD1 agonists: human HTR5A agonism; HTR5A agonist assay, luminescence, cell-based; activation, % at 9.3 µM; hit rate 0.61% among 340,000; in the data active = activation mostly above about 9.5%, no sharp cut-off; inactive = mostly below about 7.6%;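 note: 0% = cells with vehicle only and 100% = reference agonist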
Target sequence (P47898 whole entry, looked up): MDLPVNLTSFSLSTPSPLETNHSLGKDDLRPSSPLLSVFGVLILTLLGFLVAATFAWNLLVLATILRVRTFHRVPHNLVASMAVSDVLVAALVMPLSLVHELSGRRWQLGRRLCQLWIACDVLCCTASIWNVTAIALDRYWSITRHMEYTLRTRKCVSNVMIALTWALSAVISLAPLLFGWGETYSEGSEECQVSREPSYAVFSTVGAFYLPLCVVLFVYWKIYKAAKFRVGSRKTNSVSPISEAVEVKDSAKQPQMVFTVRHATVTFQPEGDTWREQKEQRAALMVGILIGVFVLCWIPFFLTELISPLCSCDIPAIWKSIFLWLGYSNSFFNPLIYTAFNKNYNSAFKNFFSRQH
MOR-DOR ag = OPRM1-OPRD1 heterodimerization agonism; activation, % at 9.3 µM; P35372+P41143; cells, luminescence; hit rate 0.3% among 340,000; in the data active = activation above about 18%;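 note: 0% = vehicle-treated cells and 100% = reference agonist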
Bfl-1 A1 inh = inhibitors of the anti-apoptotic protein A1, read as caspase activation. caspase activation, % (no concentration beside the values). hit rate 0.066% among 330,000. MEF A1-2A-BIM cells, Caspase-Glo 3/7 luminescence, 3 h; percent of clofoctol response, vehicle zero. AID 2462;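 active = over half of replicate activation scores above 10%, or exactly half above 10 with the replicate mean above 10; inconclusive = replicate mean below 10 yet half the replicates above 10; inactive = over half of replicates below 10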
HTR5A inv ctr = HTR5A inverse agonism, opioid heterodimer counter-screen; hit rate 0.083% among 340,000; HTR5A cell line, luminescence; inhibition, % at 9.3 µM; AID 504634; in the data active = inhibition mostly above about 23%, no sharp cut-off; inactive = mostly below about 18%;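 note: 0% = cells with DMSO and 100% = no-cell wells with DMSO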
OPRM1-D1 ag cf = confirmation of human OPRM1-OPRD1 heterodimerization agonists. shares compounds with MOR-DOR ag. cells, MOR-DOR heterodimerization, luminescence complementation. activation, % at 9.3 µM. hit rate 45% among 830. AID 504904; in the data active = activation above about 18%;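 note: 0% = vehicle-treated cells and 100% = reference agonist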
HTR5A ag ctr2 = activates human HTR5A in OPRM1-OPRD1 agonist counter-screen | shares compounds with MOR-DOR ag | HTR5A agonist counterscreen, cell luminescence | activation, % at 9.3 µM | hit rate 8% among 830 | AID 504905; in the data active = activation above about 17%;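 note: 0% = vehicle-treated cells and 100% = reference agonist response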
OPRM1-D1 inv cf = OPRM1-OPRD1 heterodimer inverse agonism, confirmation; shares compounds with MOR-DOR inv ag-1; cells expressing OPRM1/OPRD1 heterodimer, luminescence; inhibition, % at 9.3 µM; hit rate 20% among 580; AID 504900; in the data active = inhibition above about 32%;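 note: 0% = cells with DMSO and 100% = wells lacking cells with DMSO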
HTR5A inv ctr2 = inverse agonist of human HTR5A in OPRM1-OPRD1 counter-screen; inhibition, % at 9.3 µM; shares compounds with MOR-DOR inv ag-1; 580 tested, under 10 active; HTR5A-expressing cells, luminescence, inverse agonism;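 note: 0% = cells with DMSO and 100% = no-cell wells with DMSO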
MOR-DOR inv ag-2 = counter-screen for HTR5A inverse agonists: OPRM1-OPRD1 heterodimerization inverse agonism; shares compounds with HTR5A inv ctr; U2OS counter-screen cells, complementation luminescence; inhibition, % at 9.3 µM; 190 tested, under 10 active; AID 504912;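 note: 0% = cells with DMSO and 100% = wells without cells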
HTR5A inv conf = confirmation of human HTR5A inverse agonists; inhibition, % at 9.3 µM; AID 504916; shares compounds with HTR5A inv ctr; 190 tested, under 10 active; HTR5A-expressing cells, inverse agonism, luminescence;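 note: 0% = cells with DMSO and 100% = no cells with DMSO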
Starred values were filed as active, the others as inactive; i = inactive; ? = inconclusive; / = no result shown. Compounds with a hit are over-represented: about 1.1% of the library has one in this group of screens. Unless noted, the rule behind the calls is not given here.

SMILES	MOR-DOR inv ag-1	HTR5A ag ctr	MOR-DOR ag	Bfl-1 A1 inh	HTR5A inv ctr	OPRM1-D1 ag cf	HTR5A ag ctr2	others
Cc1c(N2C(=O)/C(=C/c3ccc(N(C)C)cc3)N(C)C2=S)c(=O)n(-c2ccccc2)n1C	8	-7	-2	/	29*	/	/	MOR-DOR inv ag-2=i;HTR5A inv conf=-12
Fc1ccccc1COc1ccc(Br)cc1CNCc1cccnc1	1	-3	0	0	11	/	/
CCOC(=O)CSc1n[nH]c(=O)n1CCc1ccccc1	-2	2	0	1	-8	/	/
CCN1CCN(C(=O)CN2C(=O)COc3ccc(C)cc32)CC1	12*	-4	-2	0	12	/	/	OPRM1-D1 inv cf=i;HTR5A inv ctr2=-19
CC(=O)Nc1ccc(C(C#N)c2ccccc2)cc1 (centres undefined)	12	0	-2	0	-1	/	/
Clc1ccccc1CN1CCN(CCCc2ccccc2)CC1	-42	-2	9	/	7	/	/
CCc1cccc(C)c1NC(=S)NCC(c1cccnc1)N(C)C (centres undefined)	i	-4	139*	0	10	129*	2
CC1(C)CC(=O)C(C2(O)C(=O)Nc3ccccc32)CO1 (centres undefined)	55*	-8	-11	0	22*	/	/	OPRM1-D1 inv cf=-110;HTR5A inv ctr2=-63
COC(=O)NNC(=O)c1ccc(Cl)cc1Cl	-2	-1	0	0	-16	/	/
COc1ccccc1NC(=O)C1CCC(CNc2c(N3CCCCC3)c(=O)c2=O)CC1 (centres undefined)	5	6	-1	0	-15	/	/
CCN(CC)c1ccc(C(=C2C=CC(=[N+](CC)CC)C=C2)c2ccc(N(CC)CC)cc2)cc1	-431	-20	108*	/	50*	4	33*	MOR-DOR inv ag-2=-58;HTR5A inv conf=-122
CC(C)(C)C(=O)NC(=S)NNC(=O)c1ccc(Cl)cc1Cl	39*	-4	-8	0	13	/	/	OPRM1-D1 inv cf=15;HTR5A inv ctr2=17
O=C(c1ccc([N+](=O)[O-])s1)N1CCN(c2cccc(Cl)c2)CC1	-28	5	5	0	-19	/	/
CCN1C(c2ccccc2)=C(c2ccccc2)S/C1=C\C=C1/SC(=S)N(C)C1=O	i	13	137*	-1	-16	13	6
O=C(NCc1ccco1)c1cc2n(n1)C(C(F)(F)F)CC(c1ccc(Br)cc1)N2 (centres undefined)	-94	3	19*	0	-21	0	3
CCc1nnc(NC(=O)C2CCCN2C(=O)Nc2ccc(C)cc2)s1 (centres undefined)	10	3	-2	0	7	/	/
C/C(CC(=O)Nc1ccc(N(C)C)cc1)=N\NC(=O)c1cnccn1	39*	2	-9	0	18	/	/	OPRM1-D1 inv cf=7;HTR5A inv ctr2=-11
O=C1NC(=S)S/C1=C\c1cc(Cl)cc(Cl)c1O	35*	0	-7	/	-2	/	/	OPRM1-D1 inv cf=-59;HTR5A inv ctr2=-13
CCC1=NC(c2ccc(OC)cc2)N(O)C1(C)C (centres undefined)	15	-1	-3	-1	-4	/	/
O=C1CCC[C@@H]2C[C@@]3(C[C@@H]4CCN1[C@H]24)Nc1cc(Cl)ccc1NC3=NC1CCCCC1	-3	4	0	/	-17	/	/
N#CC1=C(N)Oc2c(ccc3cccnc23)C1c1ccccc1 (centres undefined)	14	-12	-3	0	33*	/	/	MOR-DOR inv ag-2=-7;HTR5A inv conf=5
CN(C)C(CNC(=O)c1cnc(Cl)c(Cl)c1)c1ccccc1 (centres undefined)	i	-1	353*	-1	3	374*	0

Source: PubChem
